Assay results as given in the supplement of paper PMC3334620.
Over roughly 33,000 sequences, “E-score (-0.5 to 0.5)” has its median near -0.032; the highest 2% begin near 0.36. The sample as a whole holds a higher share of the highest values than the screen did.

The sequences below were run against T1, Sko1 (UniProt Q02100) (assay: PBM E-score (8-mer binding enrichment) (E-score (-0.5 to 0.5)); higher = stronger / more preferred TF binding). Settings: protein concentration: 200 nM; construct: GST-full length.
T1 sequence: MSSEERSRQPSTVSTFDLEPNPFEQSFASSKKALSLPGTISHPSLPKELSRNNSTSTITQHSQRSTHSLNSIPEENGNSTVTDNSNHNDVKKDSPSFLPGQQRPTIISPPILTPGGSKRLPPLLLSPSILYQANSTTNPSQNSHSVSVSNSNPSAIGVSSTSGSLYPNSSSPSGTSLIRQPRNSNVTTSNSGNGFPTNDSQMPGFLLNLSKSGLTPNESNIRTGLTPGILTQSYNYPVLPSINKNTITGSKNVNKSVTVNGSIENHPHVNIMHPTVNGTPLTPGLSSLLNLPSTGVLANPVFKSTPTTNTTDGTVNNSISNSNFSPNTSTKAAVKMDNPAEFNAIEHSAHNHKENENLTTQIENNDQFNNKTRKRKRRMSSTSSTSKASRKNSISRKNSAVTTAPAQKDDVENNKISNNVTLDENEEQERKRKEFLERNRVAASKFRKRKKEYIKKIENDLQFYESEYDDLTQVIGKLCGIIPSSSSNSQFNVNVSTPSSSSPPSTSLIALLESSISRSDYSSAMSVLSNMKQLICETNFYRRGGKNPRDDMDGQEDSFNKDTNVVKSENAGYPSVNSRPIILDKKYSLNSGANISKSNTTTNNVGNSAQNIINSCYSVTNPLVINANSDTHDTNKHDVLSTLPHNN
Experimental: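 Universal 'all 10-mer' protein binding microarrays (Agilent AMADID 015681) probed with GST-tagged S. cerevisiae TFs (full-length or DBD) made by in vitro transcription/translation (PURExpress), about 100-200 nM. Bound TF was detected with fluorescent anti-GST. Each ungapped 8-mer (which stands for itself and its reverse complement) is scored by the PBM enrichment score (E-score), a modified Wilcoxon-Mann-Whitney statistic from -0.5 to +0.5, computed with the Universal PBM Analysis Suite. Scale: above 0.35 generally sequence-specific binding.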

First: GCTAGAGA
Second: AACTTTAG
The “PBM E-score” value of the first is lower: -0.0277 for the first, 0.247 for the second.

First: CCTATGTA
Second: CGATCCGC
The “PBM E-score” value of the first is higher: -0.0157 for the first, -0.0715 for the second.

Compared with GACCAACA, AATCTCAC is lower in “PBM E-score” value: 0.17 for the first, -0.0325 for the second.

Compared with CCTGTTCG, AAGTGATC is higher in “PBM E-score” value: -0.0292 for the first, 0.112 for the second.

Compared with ACGTGAAC, GCGTGATA is lower in “PBM E-score” value: 0.311 for the first, 0.145 for the second.

Going from ACGTGATG to ACGTGATC, the “PBM E-score” value falls from 0.442 to 0.432.

First: CCGTGATC
Second: ACGTGAAA
The “PBM E-score” value of the first is lower: -0.255 for the first, 0.386 for the second.

Going from TCGTGAAA to AGGTGATG, the “PBM E-score” value rises from 0.0383 to 0.087.

Going from ACGTGAGG to CCGTGATA, the “PBM E-score” value falls from 0.276 to -0.0242.

Going from ACGTGATA to ATATCAAC, the “PBM E-score” value falls from 0.409 to 0.141.

Compared with AGGGGAGC, TAGGTTCA is higher in “PBM E-score” value: -0.294 for the first, -0.0685 for the second.

Going from TGTTGCAA to CAATTCAC, the “PBM E-score” value falls from 0.131 to 0.049.

Compared with AGGTGAGG, CGCAGATA is higher in “PBM E-score” value: -0.192 for the first, -0.00801 for the second.

Compared with CAAGGCAA, CGCTCTTA is higher in “PBM E-score” value: -0.136 for the first, 0.112 for the second.

Compared with ACGTTTCG, ATGCTCGA is lower in “PBM E-score” value: 0.347 for the first, 0.00694 for the second.

First: CACTGATG
Second: GTGATCAA
The “PBM E-score” value of the first is lower: 0.0771 for the first, 0.189 for the second.

First: ATTGTTAC
Second: CTTGTTAC
The “PBM E-score” value of the first is higher: 0.362 for the first, 0.094 for the second.

First: ATTGTTAG
Second: ACTCTTGG
The “PBM E-score” value of the first is higher: 0.0985 for the first, -0.179 for the second.

First: AACACGTG
Second: CACACGTG
The “PBM E-score” value of the first is higher: 0.395 for the first, 0.386 for the second.

Compared with CACACGCC, CACACAAA is higher in “PBM E-score” value: 0.0149 for the first, 0.114 for the second.

First: CACACGTC
Second: TACACGTA
The “PBM E-score” value of the first is lower: 0.446 for the first, 0.453 for the second.

First: CACACGGC
Second: AACACAAA
The “PBM E-score” value of the first is lower: -0.0173 for the first, 0.0722 for the second.

Compared with AACACGAG, TACACGGA is higher in “PBM E-score” value: 0.033 for the first, 0.142 for the second.

First: TACACGAA
Second: CACACATA
The “PBM E-score” value of the first is higher: 0.251 for the first, 0.0532 for the second.

Going from GACTCTGA to GAGCTCCA, the “PBM E-score” value falls from -0.104 to -0.129.

First: AATCCTGG
Second: ATAGTTAC
The “PBM E-score” value of the first is lower: -0.199 for the first, 0.212 for the second.

First: CGCGACGA
Second: ACGTTCGA
The “PBM E-score” value of the first is lower: 0.125 for the first, 0.248 for the second.

Going from TCGGCTCA to GTAGAGGA, the “PBM E-score” value falls from -0.111 to -0.194.

First: AAACCGAG
Second: CCGCTCCG
The “PBM E-score” value of the first is higher: -0.175 for the first, -0.269 for the second.

Compared with GCCTTCCA, CACACGGA is higher in “PBM E-score” value: -0.222 for the first, -0.167 for the second.

Compared with CACACGTA, CACACGCG is lower in “PBM E-score” value: 0.45 for the first, 0.104 for the second.

Compared with CCTGCGAA, CGTAAGCC is higher in “PBM E-score” value: -0.0899 for the first, 0.203 for the second.

Going from GCGTTGGA to ACACTACG, the “PBM E-score” value rises from -0.00317 to 0.368.

Going from ACACTACA to ACACTACT, the “PBM E-score” value falls from 0.167 to -0.0134.

First: CACTACCA
Second: AGTCACGA
The “PBM E-score” value of the first is lower: -0.029 for the first, 0.103 for the second.

Compared with CCTCACGC, AGTCACGC is higher in “PBM E-score” value: 0.0875 for the first, 0.167 for the second.

Going from GGTCACGA to CGTCACGC, the “PBM E-score” value rises from -0.0631 to 0.433.

First: CGTCACGA
Second: GTTCGCGA
The “PBM E-score” value of the first is higher: 0.443 for the first, 0.133 for the second.

Compared with GGAAGCTA, AGTGCAGA is higher in “PBM E-score” value: -0.135 for the first, -0.0919 for the second.

First: CGGGATAA
Second: GGCTTGTA
The “PBM E-score” value of the first is higher: 0.0877 for the first, -0.158 for the second.

First: AGCTCAAT
Second: AGATTGAT
The “PBM E-score” value of the first is higher: 0.016 for the first, -0.0863 for the second.

Compared with CGTCATTC, AGTCATTA is lower in “PBM E-score” value: 0.482 for the first, 0.032 for the second.

Going from CCTCATTC to CGTCATTA, the “PBM E-score” value rises from -0.0556 to 0.487.

Going from GGTCATTA to AGTCATTC, the “PBM E-score” value falls from 0.232 to 0.135.

Compared with ACTCAAAC, GTGGCGCA is lower in “PBM E-score” value: 0.0881 for the first, 0.0382 for the second.

First: CCTGGCTC
Second: TGCTTCCA
The “PBM E-score” value of the first is lower: -0.137 for the first, -0.067 for the second.

Compared with GAAGCTTC, CTCTGCAA is higher in “PBM E-score” value: -0.375 for the first, -0.0293 for the second.

Going from CAGCTCAG to GGTCACTA, the “PBM E-score” value rises from -0.0505 to 0.0129.

Compared with CGTCACTA, AGTCACTA is lower in “PBM E-score” value: 0.445 for the first, 0.0867 for the second.

Compared with AGTCACTC, CCTCACTC is lower in “PBM E-score” value: -0.0377 for the first, -0.0833 for the second.

First: CGTCACTC
Second: CACCACCG
The “PBM E-score” value of the first is higher: 0.418 for the first, -0.248 for the second.

Going from TACGCCTA to AATCTAAC, the “PBM E-score” value falls from 0.208 to 0.124.

Going from CGATCTAA to CGGCATGA, the “PBM E-score” value rises from 0.0385 to 0.11.

Compared with TAGTATAA, ACTCCACG is lower in “PBM E-score” value: 0.24 for the first, 0.0133 for the second.

Going from AACTCTCA to CTGATGTC, the “PBM E-score” value rises from 0.0877 to 0.173.

First: CTGATGTA
Second: GTGATGAA
The “PBM E-score” value of the first is higher: 0.255 for the first, 0.111 for the second.

Compared with ATGATGTC, AAGATGTA is lower in “PBM E-score” value: 0.446 for the first, 0.206 for the second.

First: GTGATGTA
Second: ATGATGAA
The “PBM E-score” value of the first is higher: 0.397 for the first, 0.321 for the second.

First: ATGATGCC
Second: GTGATGCA
The “PBM E-score” value of the first is lower: 0.244 for the first, 0.249 for the second.

First: ATGATGTA
Second: ATGATGCA
The “PBM E-score” value of the first is higher: 0.459 for the first, 0.376 for the second.

First: ATGATGAC
Second: ATCGAAGG
The “PBM E-score” value of the first is higher: 0.327 for the first, 0.0197 for the second.

Compared with GTGAGCCA, GCGGAATA is higher in “PBM E-score” value: -0.0673 for the first, 0.0622 for the second.

First: CTAGAAGA
Second: TTTTAAAA
The “PBM E-score” value of the first is lower: 0.0318 for the first, 0.233 for the second.

Compared with ATTTAGTG, GCCGCTCC is lower in “PBM E-score” value: 0.0842 for the first, -0.396 for the second.

First: AATTTCAG
Second: TGACAGAA
The “PBM E-score” value of the first is lower: 0.0849 for the first, 0.141 for the second.

Going from GGGCAATA to CGACCGCA, the “PBM E-score” value falls from -0.14 to -0.266.

Compared with ATGATGAG, ATGATGTG is higher in “PBM E-score” value: 0.275 for the first, 0.379 for the second.

Going from AGGATGTG to AACTCCAG, the “PBM E-score” value rises from -0.206 to -0.205.

Compared with AGGAACAT, AAAGAACG is lower in “PBM E-score” value: 0.176 for the first, 0.143 for the second.

First: ATTGACTA
Second: CCTATTTC
The “PBM E-score” value of the first is lower: -0.0436 for the first, 0.0978 for the second.

First: CGTATTTC
Second: GGTATTTA
The “PBM E-score” value of the first is higher: 0.367 for the first, 0.0513 for the second.

Compared with CGTATTTA, AGTATTTC is lower in “PBM E-score” value: 0.419 for the first, 0.108 for the second.

Going from AGTATTTA to GTCGAGAA, the “PBM E-score” value falls from 0.164 to 0.107.

Going from CCGATGAA to AGAGAGGC, the “PBM E-score” value falls from -0.198 to -0.353.

First: AGCCCAGG
Second: AACTAAGC
The “PBM E-score” value of the first is lower: -0.331 for the first, 0.123 for the second.

Compared with GAAGGAAC, AAAACGTC is higher in “PBM E-score” value: -0.138 for the first, 0.409 for the second.

First: TAAACGGA
Second: CAAACGCA
The “PBM E-score” value of the first is lower: -0.0437 for the first, 0.0771 for the second.

Going from AAAACGTG to AAAACGCC, the “PBM E-score” value falls from 0.304 to 0.0157.

First: AAAACGTA
Second: CAAACGTG
The “PBM E-score” value of the first is higher: 0.449 for the first, 0.272 for the second.

Going from AAAACGTT to TAAACGAA, the “PBM E-score” value falls from 0.207 to 0.116.

First: CAAACGTA
Second: AAAACGAC
The “PBM E-score” value of the first is higher: 0.416 for the first, 0.113 for the second.

Going from TAAACGTA to CGTGCTAC, the “PBM E-score” value falls from 0.42 to 0.208.

Compared with CACTATAG, ATTTCAAC is higher in “PBM E-score” value: -0.00316 for the first, 0.0828 for the second.

Compared with ACGGTAGG, GAAACGAA is higher in “PBM E-score” value: -0.189 for the first, 0.115 for the second.

Compared with GAAACGCC, GAAACGTC is higher in “PBM E-score” value: 0.145 for the first, 0.385 for the second.

Compared with GAAACGGA, GAAACGTA is higher in “PBM E-score” value: 0.15 for the first, 0.398 for the second.

For CAAACGTC, the “PBM E-score” value was 0.329.
